# High-throughput results from PubChem.
# An excerpt weighted towards active compounds, which were near 1.2% of everything screened.
# RGS16-Gao = RGS16-Galphao interaction regulator (human); binding response (% of control), % at 10 µM; bead-based flow cytometry RGS16-Galphao binding, fluorescence; actives lie on both sides; 220,000 tested, 0.38% active; AID 1441;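 note: Galphao activated by GDP with aluminum fluoride before binding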
# Target sequence (O15492 whole entry, looked up): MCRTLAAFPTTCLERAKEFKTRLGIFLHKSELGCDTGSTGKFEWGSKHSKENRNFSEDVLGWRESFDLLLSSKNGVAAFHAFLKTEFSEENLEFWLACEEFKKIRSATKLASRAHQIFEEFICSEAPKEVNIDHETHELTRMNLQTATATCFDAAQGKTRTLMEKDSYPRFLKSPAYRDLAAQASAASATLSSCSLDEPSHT
# Target sequence (P09471 whole entry, looked up): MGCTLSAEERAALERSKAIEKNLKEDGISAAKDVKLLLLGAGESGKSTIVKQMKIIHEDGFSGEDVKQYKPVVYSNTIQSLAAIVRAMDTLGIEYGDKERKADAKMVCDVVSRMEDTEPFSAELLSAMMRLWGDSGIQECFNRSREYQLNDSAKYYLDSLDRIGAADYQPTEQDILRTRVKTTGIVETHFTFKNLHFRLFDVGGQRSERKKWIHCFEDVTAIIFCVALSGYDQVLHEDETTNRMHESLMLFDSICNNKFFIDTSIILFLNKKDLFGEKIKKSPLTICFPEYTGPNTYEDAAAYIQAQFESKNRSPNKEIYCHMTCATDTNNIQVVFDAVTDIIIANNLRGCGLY
# RGS7-Gao = regulators of human RGS7-Galphao interaction. binding response (% of control), % at 10 µM. Multiplexed bead flow cytometry, RGS7-Galphao binding; actives lie on both sides. AID 1439. 220,000 tested, 0.35% active; in the data active = binding response below about 49% or above about 150%; inconclusive = no clear call, values can overlap the other calls; inactive = in between;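 note: fluorescent Galphao held in activated GDP-AlF4 state binding bead-coupled RGS7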
# Target sequence (P09471 whole entry, looked up): as above
# Avidin bead fluor = compound fluoresces at 488/530 nm on avidin beads | fluorescence (KMESF) at 10 µM | AID 1775 | compound fluorescence 488/530 nm, flow cytometry; hits give high values | 220,000 tested, 0.38% active; in the data active = fluorescence above about 47
# RGS4-Gao reg = modulates binding of RGS4 to human Galphao | P09471 | Multiplexed bead flow cytometry; actives lie on both sides | binding response (% of control), % at 10 µM | 220,000 tested, 0.33% active; in the data active = binding response below about 49% or above about 150%; inactive = in between;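 note: fluorescent Galphao activated with aluminum fluoride binding bead-coupled RGS4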
# RGS8-Gao = human RGS8-Galphao interaction regulation | P09471 | multiplexed bead flow cytometry, RGS8-Galphao binding; actives lie on both sides | response (percent of control binding), % at 10 µM | 220,000 tested, 0.34% active; in the data active = response below about 60% or above about 140%; inactive = in between;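 note: Galphao activated as the GDP aluminium fluoride complex binding bead-coupled RGS8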
# GSH bead fluor = compound fluoresces at 488/530 nm on GSH beads. GSH beads flow cytometry, compound fluorescence 488/530 nm; hits give high values. 190,000 tested, 0.25% active. AID 1776. fluorescence (KMESF) at 10 µM; in the data active = fluorescence above about 89;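 note: glutathione beads carrying GST-tagged Bcl family fusion proteins plus one bare bead set; values are compound well signal with DMSO vehicle wells as background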
# RGS-Gao = regulators of human RGS4-Galphao interaction; shares compounds with RGS16-Gao; multiplexed bead flow cytometry, RGS–Galpha-o binding; RGS4–Galpha-o binding response, % at 10 µM; 1,600 tested, 99% active; AID 1504;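 note: fluorescently labeled Galpha-o bound to GDP with aluminium fluoride binding biotinylated RGS beads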
# Avidin counter = biotin-avidin bead binding disruption counter-screen | inhibition, % at 10 µM | streptavidin beads, fluorescein-biotin binding, flow cytometry | AID 1783 | 1,700 tested, under 10 active | shares compounds with RGS16-Gao;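 active = inhibition above 50%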;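 note: median green fluorescence of gated singlet beads compared with DMSO control wells; 0% = DMSO wells and 100% = complete loss of bead fluorescence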
# RGS8-Gao single = RGS8-Galphao interaction regulation, single point confirmation | shares compounds with RGS16-Gao | bead-based flow cytometry RGS8-Galphao binding, fluorescence; actives lie on both sides | binding response (% of control), % at 10 µM | 1,700 tested, 3% active | AID 1836; in the data active = binding response below about 72% or above about 130%; inactive = in between;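 note: Galphao activated as GDP AlF4 complex before binding bead RGS8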
# RGS7-Gao confirm = RGS7-Galphao interaction regulation, single point confirmation; shares compounds with RGS16-Gao; bead-based flow cytometry RGS7-Galphao binding; actives lie on both sides; response (percent of control binding), % at 10 µM; 1,700 tested, 7.8% active; AID 1837; in the data active = response below about 75% or above about 130%; inactive = in between;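 note: fluorescent Galphao activated with GDP and aluminum fluoride binding bead-coupled RGS7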
# RGS16-Gao conf = confirmation of regulators of human RGS16-Galphao interaction; shares compounds with RGS16-Gao; bead-based flow cytometry, RGS16-Galphao binding; actives lie on both sides; response (% of control binding), % at 10 µM; 1,700 tested, 4% active; in the data active = response below about 74% or above about 130%; inactive = in between;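 note: Galphao activated as the GDP aluminium fluoride complex binding bead-coupled RGS16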
# RGS4-Gao confirm = confirmation of regulators of human RGS4-Galphao interaction; shares compounds with RGS16-Gao; RGS4-Galphao binding, multiplexed bead flow cytometry; actives lie on both sides; binding response (% of control), % at 10 µM; 1,700 tested, 4% active; AID 1840; in the data active = binding response below about 74% or above about 130%; inactive = in between
# RGS19-Gao conf = confirmation of regulators of human RGS19-Galphao interaction. shares compounds with RGS16-Gao. 1,700 tested, 5% active. bead-based flow cytometry RGS19-Galphao binding; actives lie on both sides. response (percent of control binding), % at 10 µM; in the data active = response below about 50% or above about 160%; inactive = in between;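 note: 100% = no compound control and 0% = blank background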
# * hit, by the source's call; ? = inconclusive; . = no result shown; + = active, no number; [ ] = another dose, or the depositor's remark. Unless noted, the rule behind the calls is not given here.
SMILES,RGS16-Gao,RGS7-Gao,Avidin bead fluor,RGS4-Gao reg,RGS8-Gao,GSH bead fluor,RGS-Gao,Avidin counter,RGS8-Gao single,RGS7-Gao confirm,RGS16-Gao conf,RGS4-Gao confirm,RGS19-Gao conf
COc1cccc(N/C(SCc2ccccc2F)=C(/C#N)C(=O)NCc2cccs2)c1,111,104,9,106,106,9,.,.,.,.,.,.,.
O=C(CCc1ccccc1)Nc1ccc2ccccc2n1,95,92,9,95,98,15,.,.,.,.,.,.,.
CCC(=O)NC1=C(Cl)C(=O)C(NC(=O)CC)=C(Cl)C1=O,8.6*,?,3,73,53*,.,73*,-2,35*,54*,-3.1*,77,-6.5*
Cc1cc2cc(CCNC(=O)c3cccs3)c(=O)[nH]c2cc1C,97,100,6,103,100,16,.,.,.,.,.,.,.
CCC(C)OC1OC(CO)C(O)C(O)C1NC(C)=O (stereo unspecified),89,102,8,102,99,11,.,.,.,.,.,.,.
Cc1c(NC(=O)CSc2nnc(COc3ccccc3)n2-c2ccccc2)c(=O)n(-c2ccccc2)n1C,104,171*[activator],141*,114,101,13,114*,.,.,.,.,.,.
Cc1ccc(-c2c[n+](CC(=O)OCc3ccccc3)c3n2CCC3)cc1,7.7*,9.5*,-2,12*,13*,13,.,-2,103,96,103,99,94
COC(=O)C(NC(=O)c1ccccc1)=C(C)C,107,110,21,101,101,14,.,.,.,.,.,.,.
Cc1cc(C)n(C(=O)/C(C#N)=N/Nc2cc(Cl)cc(Cl)c2)n1,112,99,22,96,104,12,.,.,.,.,.,.,.
COc1ccccc1NS(=O)(=O)c1ccc(Cl)c(NC(=O)CN2C(=O)c3ccccc3C2=O)c1,110,102,17,103,103,15,.,.,.,.,.,.,.
CC1CC(=O)Nc2ccccc2N1C(=O)Nc1ccc(F)cc1 (stereo unspecified),.,.,.,.,94,.,.,0,101,99,99,99,97
O=C(O)/C=C/C(=O)N1CCN(c2cccc(Cl)c2)CC1,106,102,21,100,105,10,.,.,.,.,.,.,.
O=C(Nc1ccc(Cl)c(Cl)c1)OCCNC(=O)c1ccncc1,104,?,11,96,81,11,.,0,103,106,105,104,92
Cc1ccc(NC(=S)N2CCN(C)CC2)c(C)c1,186*[activator],105,10,107,115,13,107*,1,102,105,103,103,121
COCC(=O)Nc1ccc(OC)c(Cl)c1,98,53,3,98,52*,19,98*,-1,101,98,100,101,97
FC(F)(F)c1nnc2ccc(N3CCCC3)nn12,106,104,16,103,102,34,.,.,.,.,.,.,.
Cc1cc(=O)[nH]c(N/N=C/c2ccc(OC(=O)c3cccnc3)cc2)n1,110,98,25,102,104,8,.,.,.,.,.,.,.
O=C(CSC1=NCCS1)N1CCN(c2ccccc2)CC1,78,94,4,90,90,25,.,.,.,.,.,.,.
CC1CCN(c2nnc(N3CCC(C)CC3)c3ccccc23)CC1,11*,12*,0,20*,18*,19,.,0,99,90,96,92,87
Cc1ccc(CNC(=O)COC(=O)c2cnc(C)cn2)cc1,102,?,9,102,104,16,.,.,.,.,.,.,.
CCOc1ccccc1N1CCN(C(=O)c2ccc3[nH]c4c(c3c2)CCCC4)CC1,24*,81,3,84,74,16,84*,0,100,100,99,100,93
COc1cc(NS(=O)(=O)c2ccc(NC(=S)NC(=O)/C=C/c3ccco3)cc2)ncn1,100,98,9,99,101,20,.,.,.,.,.,.,.
CCOc1ccc(/C=N/NC(=O)CNC(=O)c2ccc(S(=O)(=O)N3CCOCC3)cc2)cc1,100,99,10,102,101,21,.,.,.,.,.,.,.
CN(C)C=NC(=O)/C(C#N)=C/c1ccccc1,116,103,26,108,108,10,.,.,.,.,.,.,.
Cc1cccc(C(=O)N[C@H](C(=O)Nc2ccc(C)c(S(=O)(=O)N(C)C)c2)C(C)C)c1,88,95,11,91,96,14,.,.,.,.,.,.,.
SMILES,RGS16-Gao,RGS7-Gao,Avidin bead fluor,RGS4-Gao reg,RGS8-Gao,GSH bead fluor,RGS-Gao,Avidin counter,RGS8-Gao single,RGS7-Gao confirm,RGS16-Gao conf,RGS4-Gao confirm,RGS19-Gao conf
COc1ccc(-c2noc(CCC(=O)O)n2)cc1,94,95,11,95,96,23,.,.,.,.,.,.,.
O=C(CNC(=O)c1ccccc1)Nc1cccc(C(F)(F)F)c1,+[activator],845*[activator],560*,762*[activator],193*[activator],211*,.,3,95,72*,85,83,64
COc1cccc(COC(=O)c2nn(-c3ccccc3)nc2N)c1,100,99,11,98,100,14,.,.,.,.,.,.,.
Cc1cc(NS(=O)(=O)c2ccc(NC(NC(=O)C(C(F)(F)F)C(F)(F)F)(C(F)(F)F)C(F)(F)F)cc2)no1,40,155*[activator],3,101,80,15,101*,-2,95,98,99,98,97
CCOC(=O)CNC(=O)CSc1nnc(SCC(=O)NCC(=O)OCC)s1,123,115,15,103,99,10,.,.,.,.,.,.,.
CCc1nc(SCc2ccccn2)[nH]c(=O)c1C,104,104,12,104,102,11,.,.,.,.,.,.,.
COc1ccc2c(Cl)c(C(=O)N/N=C/c3c(C)[nH]c4ccccc34)sc2c1,128,156*[activator],32,139,105,14,139*,1,121,267*[activator],175*[activator],187*[activator],368*[activator]
